Screening data: PubChem BioAssay, National Center for Advancing Translational Sciences (NCATS)
The list is not random: actives were taken first. Their share in the collection is about 3.1%.
VDR inh: blocks the human vitamin D receptor | P11473 | VDR-SRC2-3 peptide fluorescence polarization, 2 h | Potency, µM, usual class: inhibitors | hit rate 0.93% among 400,000 | AID 504847
Target sequence (P11473 whole entry, looked up): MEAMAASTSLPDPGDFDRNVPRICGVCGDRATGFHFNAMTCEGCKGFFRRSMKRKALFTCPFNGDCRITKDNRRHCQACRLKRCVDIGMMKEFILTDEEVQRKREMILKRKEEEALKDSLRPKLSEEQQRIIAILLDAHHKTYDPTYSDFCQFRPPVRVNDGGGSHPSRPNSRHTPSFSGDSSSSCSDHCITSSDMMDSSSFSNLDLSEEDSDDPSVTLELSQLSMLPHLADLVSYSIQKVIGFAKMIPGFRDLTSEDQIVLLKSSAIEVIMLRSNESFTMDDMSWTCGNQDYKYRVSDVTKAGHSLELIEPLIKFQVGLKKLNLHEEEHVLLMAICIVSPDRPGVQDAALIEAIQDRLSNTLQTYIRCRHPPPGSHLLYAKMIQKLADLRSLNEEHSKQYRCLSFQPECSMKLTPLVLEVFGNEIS
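The screen uses fluorescence polarization to detect compounds that interfere with recruitment of the SRC2-3 coactivator peptide to VDR; plates are read after 2 h at room temperature.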
Tb PFK block: blocks T. brucei phosphofructokinase; O15648; hit rate 0.17% among 330,000; T. brucei PFK, ADP-Glo luminescence; Potency, µM (doses to about 57.5 µM), hits mostly inhibitors; AID 485367; note: nearly all actives have a fitted effect of over 60% in size
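Activity is normalized to no-enzyme wells (full inhibition) and 1.25 nM enzyme wells (no inhibition). Reaction: 0.5 mM F6P, 0.1 mM ATP, 45 min RT, ADP-Glo luminescence; concentration-response curves fitted and classed by quality.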
PLK1 PBD inh: blocks phosphopeptide binding to human PLK1 polo-box domain | hit rate 2.8% among 360,000 | P53350 | Plk1 PBD binding of FITC phosphopeptide, fluorescence polarization | Potency, µM, actives largely listed as inhibitors; note: series mostly up to about 57 µM; nearly all actives have a fitted effect of over 65% in size
TDP1 block: TDP1 (human) enzyme inhibition; hit rate 0.28% among 350,000; recombinant TDP1, AlphaScreen DNA substrate cleavage; Potency, µM (titrated, usually from 130 µM), most hits filed as inhibitors; AID 485290; note: nearly all actives have a fitted effect of over 40% in size
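Recombinant E. coli-expressed Tdp1 (1 nM) preincubated with compound 15 min at RT, then 5'-biotin/3'-phosphotyrosine-FITC DNA substrate (15 nM) added for 5 min. AlphaScreen beads (10 ug/ml) added, 10 min RT; tyrosine-FITC cleavage read as signal loss.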
Pin1 inhibitor: human Pin1 inhibition | Q13526 | Pin1 FP peptide displacement, HiFluor488, 10 min | Potency, µM (series often up to 115 µM), usual class: inhibitors | hit rate 0.009% among 390,000 | AID 504891; active = well fitted inhibition curve with a large enough effect in the polarisation, with a control signal flat, not every such curve was filed as active; inconclusive = small, poorly fitted or top-dose-only effect, or effect the other way, or a change in a side signal; inactive = no such curve, though single readings can be large or run the other way; the % refers to the polarisation
ASM inhibitor: blocks human secretory acid sphingomyelinase; AID 504937; hit rate 0.006% among 340,000; placental ASM, HMU-PC fluorogenic substrate, 60 min; P17405; Potency, µM (doses to about 57.5 µM), actives largely listed as inhibitors
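HMU-PC0 cleavage (9 uM final) by human placental ASM, 60 min at 37 °C following 10 min compound exposure at RT; stopped at pH 10, fluorescence Ex 386/Em 447 nm.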
VDR confirm: confirmation of human vitamin D receptor inhibitors; shares compounds with VDR inh; VDR-coactivator inhibition assay, qHTS confirmation; Potency, µM, usual class: inhibitors; hit rate 89% among 840
VDR FP: blocks human VDR-coactivator binding in fluorescein assay; shares compounds with VDR inh; VDR-coactivator binding, fluorescein fluorescence polarization; Potency, µM (titrated, usually from 57.1 µM), most hits filed as inhibitors; hit rate 48% among 840
VDR bla reporter: confirmation of human vitamin D receptor inhibitors in reporter cells; shares compounds with VDR inh; VDR beta-lactamase reporter cells, FRET ratio; cells co-treated with VDR agonist LG190178; Potency, µM (highest dose often 46.1 µM), most hits filed as inhibitors; hit rate 23% among 840
VDR cytotox: cell toxicity, VDR inhibitor hit counter-screen; AID 602204; hit rate 18% among 840; Potency, µM (doses to about 48.3 µM), usual class: cytotoxic; shares compounds with VDR inh; cytotoxicity counter-screen, cell viability, qHTS; note: nearly all actives have a fitted effect of over 75% in size
TbPYK inh: Trypanosoma brucei pyruvate kinase inhibition, cherry-pick confirmation; shares compounds with PLK1 PBD inh; recombinant TbPYK, Kinase-Glo ATP luminescence; Potency, µM (top dose mostly 76.9 µM), usual class: inhibitors; hit rate 67% among 890; AID 720569; note: nearly all actives have a fitted effect of over 70% in size
TbPYK orthogonal: orthogonal confirmation of Trypanosoma brucei pyruvate kinase inhibitors. shares compounds with PLK1 PBD inh. recombinant TbPYK, ADP-Glo luminescence, 60 min. Potency, µM (doses to about 76.9 µM), actives largely listed as inhibitors. hit rate 62% among 890; note: nearly all actives have a fitted effect of over 75% in size
Of the large screens only hits and unclear results are named; the others gave an inactive call (follow-up assays come after a bar, where shown). Unless noted, calls come from the whole dose curve; as a rule, active = well fitted curve in the direction sought with a large enough effect; inconclusive = small, poorly fitted or top-dose-only effect, or another doubt; inactive = no such curve, though single readings can be large; an effect the other way counts as inactive or inconclusive.

COc1ccc2[nH]c3c4c(ccc3c2c1)C(=O)C=CC4=O	VDR inh inconclusive, Tb PFK block 12µM, PLK1 PBD inh inconclusive | VDR confirm 7.1 | VDR FP 5µM | VDR bla reporter 6.5µM | VDR cytotox inconclusive | TbPYK inh 5µM | TbPYK orthogonal inconclusive
CCc1ccc(C2CC(=O)Nc3c2c(=O)n(C)c2ncnn32)cc1 (stereo not drawn)	none (no result: Tb PFK block, PLK1 PBD inh, ASM inhibitor)
CC1=C(C)CS(=O)N(S(=O)(=O)c2ccc(Cl)cc2)C1 (stereo not drawn)	VDR inh 2.8µM, PLK1 PBD inh 1.3µM | VDR confirm 1.2 | VDR FP inconclusive | VDR bla reporter inactive | VDR cytotox 16µM | TbPYK inh 16µM | TbPYK orthogonal 28µM
CC(NC(=O)c1sc2cc([N+](=O)[O-])ccc2c1Cl)C(C)(C)C (stereo not drawn)	VDR inh inconclusive, Tb PFK block inconclusive, PLK1 PBD inh 1.2µM | VDR confirm 5.6 | VDR FP 3.2µM | VDR bla reporter inactive | VDR cytotox inactive | TbPYK inh 4µM | TbPYK orthogonal 11µM
CCOC(=O)c1c(N)sc(N)c1C(=O)OCC	VDR inh 8.9µM, PLK1 PBD inh 3.4µM | VDR confirm 4.7 | VDR FP 8.9µM | VDR bla reporter inactive | VDR cytotox inactive | TbPYK inh 32µM | TbPYK orthogonal 14µM
COCO[C@H]([C@@H](C)C=C(Br)Br)[C@@H](C)COCc1ccc(OC)cc1	none (no result: Tb PFK block, PLK1 PBD inh, ASM inhibitor)
COc1cc(/C=C2\SC(N)=NC2=O)cc(Cl)c1O	Pin1 inhibitor inconclusive (no result: TDP1 block)
CCOC(=O)Cn1nnc(-c2ccccc2)n1	none
CCCn1c2ccccc2c2cnn(CC(=O)NCCCN(Cc3ccccc3)C(C)C)c(=O)c21	none (no result: Tb PFK block, PLK1 PBD inh, ASM inhibitor)
CCc1sc(C(C2C(=O)CC(C)(C)CC2=O)C2C(=O)CC(C)(C)CC2=O)cc1[N+](=O)[O-]	VDR inh 13µM, PLK1 PBD inh 1.7µM | VDR confirm 3.4 | VDR FP inconclusive | VDR bla reporter inconclusive | VDR cytotox inactive | TbPYK inh 16µM | TbPYK orthogonal 32µM
O=C1ON=C(c2ccccc2)/C1=C/c1ccc(-c2ccccc2[N+](=O)[O-])o1	VDR inh 35µM, PLK1 PBD inh 0.95µM (no result: Pin1 inhibitor) | VDR confirm 7.5 | VDR FP inconclusive | VDR bla reporter 16µM | VDR cytotox 23µM | TbPYK inh 32µM | TbPYK orthogonal inconclusive
Cc1ccnc(NC(c2ccccc2F)c2ccc3cccnc3c2O)c1 (stereo not drawn)	VDR inh inconclusive (no result: Tb PFK block, PLK1 PBD inh, ASM inhibitor)
O=C(Cn1cc(C(=S)N2CCOCC2)c2ccccc21)N1CCOCC1	none (no result: Tb PFK block)
CC1=CC(=O)C(C(C)C)=CC1=NC(=O)c1ccc(C)cc1	VDR inh 25µM, PLK1 PBD inh 2.7µM | VDR confirm 3.8 | VDR FP inconclusive | VDR bla reporter inconclusive | VDR cytotox inconclusive | TbPYK inh 7.9µM | TbPYK orthogonal 7.9µM
COc1ccc(-c2nnc3ccc(SCC(=O)N4CCOCC4)nn23)cc1	none
O=C1C(=Cc2ccco2)C(=O)c2ccccc21	PLK1 PBD inh inconclusive
